# Screening results deposited in PubChem BioAssay by The Scripps Research Institute Molecular Screening Center.
# This is one part of a sample in which hits are shown more often than they occur.
# TTR transcr act = TTR transcription activation, primary screen; SH-SY5Y TTR promoter Gaussia luciferase, luminescence; 100% = recombinant luciferase protein wells; activation, % at 16.7 µM; actives 1.3% (n = 92,000); AID 1117267;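 active = activation above the mean of all tested compounds plus 3 SD, cut at about 9.5% in these data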;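 also: cells exposed to compounds for one day before reading; 0% = median of all test compound wells on the plate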
# HuH7 TTR inh = decreases TTR transcription in HuH7 cells in activator counter-screen; shares compounds with TTR transcr act; HuH7 TTR promoter-Gaussia luciferase reporter, luminescence; inhibition, % at 16.7 µM; actives 4% (n = 1,100); AID 1117279;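 active = average inhibition above the solvent-only control wells' mean plus 3 SD, cut at about 15% in these data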;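 also: 0% = cells with DMSO only and 100% = cells with inhibitor control FD; inhibitors lower well luminescence so higher value means more inhibition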
# TTR up confirm = confirmation of human transthyretin transcription activators; shares compounds with TTR transcr act; SHSY5Y TTR promoter Gaussia luciferase, luminescence; 100% = purified Lucia enzyme wells, no cells; activation, % at 16.7 µM; 1,100 tested, under 10 active; AID 1117280;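 active = mean activation above a set limit taken from the earlier primary screen, cut at about 11% in these data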;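 also: 0% = DMSO-treated cells and 100% = recombinant Lucia luciferase without cells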
# * hit, by the source's call.
SMILES,TTR transcr act,others
CC(=O)NC1(C(F)(F)F)C(=O)N(Cc2ccccc2)C2=C1C(=O)CC(C)(C)C2 (stereo not drawn),-1.2,
CC(=O)NC1(c2ccccc2)CCN(C(=O)N2CCOCC2)CC1,1.4,
O=C(CO/N=C/c1ccc(Cl)cc1Cl)NNC(=O)c1ccc(Cl)cc1Cl,-0.1,
Cc1csc(NC(=O)CSc2nnc(-c3ccc(Cl)cc3)n2N)n1,44.4*,HuH7 TTR inh=-33.8;TTR up confirm=0.3
O=S(=O)(N[C@@H]1CCCC[C@H]1N1CCOCC1)c1ccc(Cl)cc1,-0.1,
CC1=NN(C(N)=S)C(=O)C1N=Nc1ccc(C)c(Br)c1 (stereo not drawn),-1.6,
CC1(c2nnnn2Cc2ccccc2)CCC(=O)N1CC(F)(F)F (stereo not drawn),-0.6,
CCn1c(C)nc2cc(S(=O)(=O)N3CCCC3)ccc21,0.0,
NC(=O)c1ccc(NC(=O)c2ccc3c(c2)OCO3)cc1,1.2,
COc1ccc(CN2C(=O)CSCCC2(C)c2nnnn2-c2c(C)cccc2C)cc1 (stereo not drawn),0.4,
COc1ccc(C(CC(=O)O)NC(=O)c2cc3cc(Br)ccc3oc2=O)cc1OC (stereo not drawn),-2.1,
COC(=O)[C@]12C[C@H](CC(=O)NCc3cccc(C(F)(F)F)c3)C(=O)N(Cc3ccc4c(c3)OCO4)C1=C[C@H](C(C)C)O[C@@H]2C1CC1,1.5,
O=C(Cc1ccc(F)cc1)NC1CCSC1=O (stereo not drawn),1.6,
O=C(CCCCCCCCC(=O)N/N=C/c1ccco1)N/N=C/c1ccco1,0.8,
Cc1ccc2c(c1)C1CC(C)(O2)N(c2cccc(C(=O)NC3CCN(Cc4ccccc4)CC3)c2)C(=O)N1 (stereo not drawn),-0.8,
Cc1ccccc1C(=O)NCC(=O)c1ccccc1,1.5,
CC(C)Cn1cnc2c1c(=O)n(CC(=O)N(C)C)c(=O)n2Cc1ccccc1,-0.1,
O=S(=O)(NCc1cc(-c2ccc(Cl)cc2)no1)c1ccc(Cl)cc1,-0.8,
O=C(CSc1nnc(-c2ccco2)o1)c1ccc(O)cc1O,-0.9,
CCN(CC)C(=O)Cn1c2ccccc2c2nc3n(c(=O)c21)CCS3,-1.0,
CC(=O)OCCC(NS(=O)(=O)OCC(Cl)(Cl)Cl)c1ccccc1 (stereo not drawn),6.5,
Cc1nn(-c2ccccc2)c(Cl)c1C(=O)NCC(C)C,7.9,
CCOc1ccc(NC(=O)CN2CCN(CC(=O)Nc3ccccc3OC)CC2)cc1,-2.3,
Cn1cnnc1SCC(=O)Nc1ccc(Cl)cc1,12.6*,HuH7 TTR inh=-10.5;TTR up confirm=0.4
COc1ccc(/C=C2/CN(Cc3ccc(OC)cc3OC)C3=NC(c4ccc5ccccc5c4)CC(=O)N32)cc1 (stereo not drawn),-1.2,
SMILES,TTR transcr act,others
C[C@H]1[C@H](NC(=O)c2cccc(Cl)c2)CC[C@@]23CCCN2C(=O)CCC[C@@H]13,7.5,
O=C(NNC(=O)c1cccc(Br)c1)C(=O)N1CCCCC1,9.9*,HuH7 TTR inh=-12.6;TTR up confirm=0.0
CCn1c(CCNC(=O)c2ccc(Cl)cc2Cl)n[nH]c1=S,3.9,
CCOC(=O)N1CCN(C(=O)C[C@H]2C[C@@]3(C(=O)OC)C(=C[C@H](C(C)C)O[C@@H]3C3CC3)N(Cc3cccc4ccccc34)C2=O)CC1,-0.8,
O=C1C=C(c2ccc(Cl)c(C(F)(F)F)c2)C[C@@H](c2ccc(Cl)cc2)C1,1.4,
C[C@@H]1CN([C@H](C)CO)C(=O)CCCn2nncc2CO[C@@H]1CN(C)C(=O)c1ccc(N2CCN(C)CC2)cc1,0.1,
CC1(C)C(CO)=CC(=O)C2=C1SCC(=O)N2,11.3*,HuH7 TTR inh=-9.2;TTR up confirm=0.3
C=CCN1C(=O)[C@H](CC(=O)NCCCC)[C@@]2(C(=O)OCC)CCCC=C12,-0.4,
O=C(Nc1ccc(Cl)cc1Cl)O[C@@H]1CC[C@@]23CCCN2C(=O)CCC[C@H]3C1,-1.9,
NC(=O)c1sc2nc3c(c(-c4ccco4)c2c1N)CCC3,0.0,
COc1ccc(NC(=O)c2c(C)nn(-c3ccccc3)c2Cl)cc1,1.0,
Cc1ccc(C(=O)Nc2nnc(-c3ccco3)o2)cc1,5.6,
CCCCCCNC(=O)CCNC(=O)c1cc(OC)c(OC)c(OC)c1,-0.6,
CCn1cc(Cl)c(C(=O)Nc2ccc(OC)c(OC)c2)n1,-0.2,
Cc1nc2c(C)cccc2c2c1COC2,-0.8,
Nc1[nH]nc2nnc(-c3c(-c4ccccc4)nn4ccccc34)cc12,0.2,
COC(=O)[C@H](CCSC)NC(=O)NCc1ccccn1,18.6*,HuH7 TTR inh=-17.3;TTR up confirm=0.9
Cc1ccc(-c2nc3ncccn3c2NC(=O)c2ccccc2)cc1,-0.3,
O=[N+]([O-])c1cccc(-c2noc(-c3ccco3)n2)c1,11.8*,HuH7 TTR inh=14.6*;TTR up confirm=-1.4
OC(c1ccccc1)c1nc(-c2cc(F)cc(F)c2)cs1 (stereo not drawn),1.8,
COC(=O)[C@@]1(C)[C@H]2C(=O)N(Cc3ccccc3)C(=O)[C@H]2[C@H]2CN=C(SCC(=O)c3ccccc3)N21,1.8,
COc1cc(NC(=S)N(C)C)c(OC)cc1Cl,3.4,
Cc1cccc(NC(=O)CCC(=O)N/N=C/c2ccco2)c1,9.7*,HuH7 TTR inh=-15.1;TTR up confirm=0.0
Cc1occc1CNc1ncnc2ccc(-c3ccc4c(c3)OCO4)cc12,1.9,
CCn1c(N2CCN(S(=O)(=O)c3ccc(OC)cc3)CC2)nc2ccccc21,13.9*,HuH7 TTR inh=-11.7;TTR up confirm=-0.9
SMILES,TTR transcr act,others
O=C(OCC#CCSc1nnc(-c2cccs2)o1)c1ccc(F)cc1,0.2,
CC(=O)OCC(=O)Nc1c(C)cc(C)cc1C,9.9*,HuH7 TTR inh=-11.4;TTR up confirm=1.0
CCN(CC)C(=O)C1=C(C)N(CCC2=CCCCC2)C(=O)C(CC(=O)NCCc2ccccn2)C1 (stereo not drawn),23.9*,HuH7 TTR inh=-8.8;TTR up confirm=-0.5
Cc1ccc([N+](=O)[O-])cc1NC(=O)Cc1cccs1,-0.1,
COC(=O)C[C@H]1CC[C@@H]2[C@H](COc3ccc(NC(=O)c4cnccn4)cc3C(=O)N2C)O1,0.1,
COc1ccc(N(C(=O)c2ccco2)C(C(=O)NC2CCCCC2)c2ccccc2)cc1 (stereo not drawn),-1.1,
Cc1ccc(N2C(=O)CN(Cc3ccccc3)C2=S)cc1C,3.4,
O=c1c2ccccc2sc2nc(C3CCCCC3)n(Cc3ccco3)c(=O)c12,16.7*,HuH7 TTR inh=2.0;TTR up confirm=-1.3
CCn1c(CN2CCOCC2)nnc1SCC(=O)Nc1cccc(C)c1,21.1*,HuH7 TTR inh=-16.5;TTR up confirm=-1.1
CN(CCc1ccccc1)C(=O)c1cccc(NC(=O)Cc2cccc(NC(=O)C3CCN(C(=O)C4CCCC4)CC3)c2)c1,-0.2,
CC(C)(C)c1ccc(C(=O)NNC(=O)CCc2ccccc2)cc1,1.6,
Cc1cc(C)c2c(N)c(C(=O)Nc3ccccc3Cl)sc2n1,12.1*,HuH7 TTR inh=-5.7;TTR up confirm=-0.9
COc1ccccc1NC(=O)NNC(=O)c1ccncc1,7.6,
O=C(OCC#CCSc1nnc(-c2cccc3ccccc23)o1)C1CCC1,2.9,
COCCN=C1S/C(=C\c2cc(C)n(-c3ccc(F)cc3F)c2C)C(=O)N1C,0.4,
CC(C)C[C@H](NC(=O)N1CC(=O)Nc2ccccc21)C(=O)N[C@@H](C(=O)O)c1ccccc1,0.1,
CC(=O)N(C)c1ccc(N=Nc2c(C)[nH]n(-c3ccccc3)c2=O)cc1,11.3*,HuH7 TTR inh=-3.5;TTR up confirm=0.1
